Assay outcomes as filed in PubChem BioAssay.
A selection: hits, their analogues and other compounds. The true share with any hit is near 2.9%.
DRD3 antagonist – D3 dopamine receptor (human) antagonism. max response, negative = inhibition, %. 360,000 compounds, 2.5% hits. D3R cells, DiscoveRx beta-arrestin luminescence, antagonist mode; stronger effect = lower value. P35462. AID 652054; in the data active means max response below about -50%; inconclusive means no clear call, values can overlap the other calls; further: on the % scale 0 is the no-effect control and ±100 the full control effect
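Cells plated overnight at 1500 cells/well, then exposed to library compounds with dopamine controls for 90 minutes at 37 degrees C. DiscoveRx reagent added for 30–60 minutes at room temperature; luminescence read, quantitative HTS format.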
Rango-impB inh – inhibitors of Rango-importin beta complex formation | Q14974 | Rango CFP/YFP FRET sensor + importin beta, 45 min | Potency, µM (titrated, usually from 92.2 µM), without a hit: at the highest dose inhibition of complex formation | 340,000 compounds, 0.031% hits | AID 540263;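 further: potency means the concentration at half of the fitted maximal effect; 0% = DMSO wells and 100% = buffer wells lacking importin beta; nearly all actives have a fitted effect of over 15% in size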
Target sequence (Q14974 whole entry, looked up): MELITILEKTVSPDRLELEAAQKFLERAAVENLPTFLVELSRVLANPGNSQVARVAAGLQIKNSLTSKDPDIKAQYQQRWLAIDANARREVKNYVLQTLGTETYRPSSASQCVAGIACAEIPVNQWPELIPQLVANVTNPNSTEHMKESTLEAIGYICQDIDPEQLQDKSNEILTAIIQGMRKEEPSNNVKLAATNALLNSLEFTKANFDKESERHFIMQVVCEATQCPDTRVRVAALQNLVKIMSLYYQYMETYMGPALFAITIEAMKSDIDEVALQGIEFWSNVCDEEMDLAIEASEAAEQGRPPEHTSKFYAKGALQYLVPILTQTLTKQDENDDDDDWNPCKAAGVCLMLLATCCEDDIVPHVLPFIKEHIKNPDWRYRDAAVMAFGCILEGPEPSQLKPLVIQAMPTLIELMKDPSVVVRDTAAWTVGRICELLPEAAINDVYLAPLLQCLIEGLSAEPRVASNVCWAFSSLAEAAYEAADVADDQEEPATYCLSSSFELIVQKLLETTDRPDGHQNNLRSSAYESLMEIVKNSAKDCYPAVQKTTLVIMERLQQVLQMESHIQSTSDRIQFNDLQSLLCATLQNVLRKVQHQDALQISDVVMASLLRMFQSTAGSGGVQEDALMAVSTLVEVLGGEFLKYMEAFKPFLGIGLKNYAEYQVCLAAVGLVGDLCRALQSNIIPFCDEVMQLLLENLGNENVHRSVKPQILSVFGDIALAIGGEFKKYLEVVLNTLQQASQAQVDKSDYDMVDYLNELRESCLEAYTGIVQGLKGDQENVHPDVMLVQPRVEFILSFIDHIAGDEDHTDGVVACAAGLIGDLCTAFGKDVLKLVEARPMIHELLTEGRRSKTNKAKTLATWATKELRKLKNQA
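FRET biosensor (snurportin 1 IBB flanked by EYFP and cerulean), 50 nM, with compound 5 min, then 0.125 microM importin beta in PBS, 1 mM DTT, 0.02% Tween-20, 0.1% BSA. CFP/YFP ratio read after 45 min at room temperature; pre-read flags interference.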
Rango dissoc inh – inhibitors of RanGTP-induced Rango-importin beta complex dissociation. O95149+P62826. AID 540253. Potency, µM (series often up to 46.1 µM), without a hit: at the highest dose activity change, negative = inhibition. Biochemical FRET Rango-importin beta, RanGTP-induced dissociation. 340,000 compounds, 0.071% hits; further: potency means the concentration at half of the fitted maximal effect; % of control where 0% means no effect; nearly all actives have a fitted effect of over 45% in size
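Quantitative HTS using a FRET biosensor: 0.1 uM Rango, 0.25 uM importin beta, 0.6 uM Ran, 2 mM GTP, 0.2 uM RCC1 final, PBS with DTT, Tween-20 and BSA. Post-read taken 45 min after Ran addition.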
MmCpn inh – inhibitors of Methanococcus maripaludis chaperonin TRiC (MmCpn); purified Mm-Cpn ATPase, ADP Transcreener TR-FRET; Potency, µM (series often up to 76.9 µM), without a hit: at the highest dose activity, negative = inhibition, usual class: inhibitors; 330,000 compounds, 0.031% hits; AID 504842; active means well fitted inhibition curve with a large enough effect; inconclusive means small, poorly fitted or top-dose-only effect; further: potency means the concentration at half of the fitted maximal effect; on the % scale 0 is the no-effect control and ±100 the full control effect; nearly all actives have a fitted effect of over 80% in size
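Purified archaeal chaperonin (25 nM final) was preincubated with compound for 10 min at 37°C, then ATP (10 uM final) was added for 30 min at 37°C in Tris pH 7.4/KCl/MgCl2/DTT buffer. ADP was quantified by HTRF Transcreener TR-FRET.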
D3 ag – D3 dopamine receptor (human) agonism; P35462; D3R DiscoveRx beta-arrestin cells, luminescence, 90 min; max activation, %; 410,000 compounds, 0.58% hits; AID 652048; in the data active means max activation above about 30%; further: 0% is about no effect
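Cells at 1500/well, incubated overnight, then treated with pinned compounds (dopamine as control) for 90 min at 37 degrees C. DiscoveRx reagent added for 30 - 60 minutes at room temperature; luminescence read.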
TSG101-PTAP inh – blocks PTAP/TSG101 interaction to inhibit HIV-1 budding; Q99816; Fluorescence polarization, FITC-PTAP peptide / Tsg101 binding; Potency, µM (doses to about 115 µM), for inactives: at the top dose activity change, negative = inhibition, usual class: inhibitors; 340,000 tested, under 10 active; AID 493005; active means well fitted inhibition curve with a large enough effect in the main read-out, with a control signal flat, not every such curve was filed as active; inconclusive means small, poorly fitted or top-dose-only effect, or effect the other way, or a change in a side signal; inactive means no such curve, though single readings can be large or run the other way; further: potency means the concentration at half of the fitted maximal effect; % of control where 0% means no effect
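Fluorescence polarization binding of Tsg101 binding domain (10 uM final) to FITC-labeled PTAP peptide (50 nM final) in HEPES pH 7.5 buffer with NaCl, Tween 20, EDTA, TCEP. Compounds added before peptide; binding 20 min at RT.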
Active calls of the source: *; u = inconclusive; x = no result shown. Unless noted, the call rests on the fitted dose curve.

SMILES	DRD3 antagonist	Rango-impB inh	Rango dissoc inh	MmCpn inh	D3 ag	TSG101-PTAP inh
Cc1ccccc1S(=O)(=O)N(CC(O)CN1C(=O)NC(C)(C)C1=O)c1ccccc1 (stereo not given)	-7	-2%	23%	1%	-5	3%
Cc1ccccc1S(=O)(=O)Cc1ccc(C(=O)NCCN(Cc2ccccc2)C(C)C)o1	u	0%	u	-2%	-20	1%
O=C(NC1CCN(Cc2ccccc2)CC1)c1ccc(CS(=O)c2ccccc2Cl)o1 (stereo not given)	-117*	x	x	x	-6	x
COc1ccc(CN2CCNC(=O)C2CC(=O)NC2CCOCC2)c(F)c1 (stereo not given)	-14	u	-3%	3%	6	x
COc1cc(C=O)ccc1OCCOc1ccccc1[N+](=O)[O-]	-62*	-4%	2%	0%	-2	-2%
Oc1c(C=NCc2ccc(F)cc2)[nH]c2ccc(Br)c(Cl)c12	x	x	x	-3%	x	x
Cc1ccc(C(=O)O)cc1S(=O)(=O)N1CCOCC1	-72*	-1%	-2%	4%	11	x
Cc1ccc2nc3n(c2c1)CCCN3	-59*	0%	16%	-2%	0	-1%
COc1cccc(NC(=O)c2ccc(NCCCN3CCC(C)CC3)c([N+](=O)[O-])c2)c1	-54*	0%	12%	-4%	-20	0%
Oc1ccc(/C=N/Nc2nc(N3CCCCCC3)nc(N3CCCCCC3)n2)c(O)c1	55	1%	40%	1%	37*	1%
CN=C1C=CC(=C(c2ccc(N(C)C)cc2)c2ccc(N(C)C)cc2)C=C1	x	x	x	x	-24	x
COc1ccc(-n2c(-c3ccc(C)cc3)cc3c2CC(C)(C)CC3=O)c(OC)c1	x	x	x	x	3	x
CCOc1c2ccc(C(=O)NCc3ccc4c(c3)OCO4)cc2nn1CC	-52*	5%	29%	-6%	13	-4%
COc1ccc(C(=O)N[C@H](C(=O)NCc2ccco2)C(C)C)cc1	1	-2%	0%	-9%	-1	1%
O=C(CSc1nc(-c2ccccc2)nc2c1CCCC2)c1ccc(Cl)cc1	x	x	x	x	7	x
COc1ccccc1N(C(C)=O)C1=C(Cl)C(=O)c2ccccc2C1=O	-137*	x	x	x	-14	x
Cc1nc(C)c(C(=O)O)s1	-21	3%	-5%	1%	47*	-4%
CCCOc1ccc(NC(=O)CNC(=O)c2cc(OC)cc(OC)c2)cc1OCCC	-58*	1%	-2%	-1%	-20	-5%
C[C@H](/C=C/[C@H](C)C(C)(C)O)[C@H]1CC[C@H]2/C(=C/C=C3C[C@@H](O)C[C@H](O)C3)CCC[C@]12C	x	x	x	x	7	x
COc1ccc(NC(=O)/C(Cl)=C(/Cl)S(=O)Cc2ccccc2)cn1 (stereo not given)	-131*	-1%	-3%	-4%	-28	-3%
COc1cc2c(cc1OC)[C@@H]1Cc3ccc(OC)c(OC)c3CN1CC2	-99*	-2%	10%	2%	-34	-2%
Cc1ccc(S(=O)(=O)/N=C2/NC(=O)/C(=C\c3cc(Br)cc(Br)c3O)S2)cc1	-53*	u	u	-7%	-6	20%
CCOC(=O)c1oc2cc(O)ccc2c(=O)c1-c1ccccc1OC	-61*	-1%	1%	1%	-15	-10%
CC(=O)c1ccc(NC(=O)CSc2nccn2Cc2ccco2)cc1	x	x	x	x	-8	x
CCn1c(-c2ccc(C)cc2)n[nH]c1=S	u	0%	-8%	-5%	-1	-7%
CC(C)/C=C1\CC/C(=C\c2ccc(N(C)C)cc2)C1=O	-4	u	u	2%	4	u
CC(=O)Nc1ccc(NC(=O)C2CCCN2S(=O)(=O)c2ccc3c(c2)CCCC(=O)N3)cc1 (stereo not given)	x	x	x	x	2	x
CCc1nc2c(OCc3ccccc3C)cccn2c1N(C)C(=O)CC(C)C	0	x	x	x	-7	x
